# Test results reported in PubChem BioAssay (Tox21).
# Results filed as inconclusive are left out. Entries that show only a call come without a potency. The source holds several records for some structures; these can differ, active in one and inactive in another. Active and inactive are the calls of the source. The call rests on the fitted dose curve; in most records, active means well fitted cell-killing curve with a large enough effect in the repeat runs; inconclusive means weak or mixed curves, or effect the other way; inactive means flat fitted curve, though single readings scatter.
# Assay: Caspase-3/7 induction in HepG2 cells by small molecules, qHTS cell viability counter screen (AID 1346981); further: nearly all actives have a fitted effect of over 30% in size
# Settings: CellTiter-Fluor fluorescence, 17 h; series mostly up to 92.4 µM; activity change, negative = cytotoxicity: at the top concentration
# Description: U.S. Tox21 Program National Center for Advancing Translational Sciences [NCATS] NIH Chemical Genomics Center [NCGC] U.S. Environmental Protection Agency [EPA] National Institutes of Environmental Health Sciences [NIEHS] National Toxicology Program [NTP] U.S. Food and Drug Administration [FDA] Tox21 Assay Overview: Apoptosis is a process of programmed cell death and plays a central role in the development of multicellular organisms. It is a highly regulated process and induces cell death by activating caspases, which are the members of cysteine aspartic acid-specific protease (caspase) family. Caspases involved in apoptosis are classified by their mechanism of action as initiator caspases (caspase-2, -8, -9 and -10) and executioner caspases (caspase-3, -6, and -7). Inhibition of apoptosis results in number of cancers, autoimmune diseases, inflammatory diseases and viral infection. To identify small molecule compounds that induce apoptosis, a homogeneous, luminescent Caspase-Glo 3/7 assay was used. Wild type HepG2 cells were used to screen Tox21 libraries for identifying caspase-3/7 activity inducers. Also cytotoxicity of the compounds was tested in parallel by measuring the cell viability using CellTiter-Fluor assay system in the same wells.
# Tox21 Assay Protocol Summary: HepG2 cells were dispensed at 2,000 per well in 5uL of culture medium into white solid bottom 1536-well plates (Corning Life Sciences, Corning, NY) using a Multidrop Combi (Thermo Scientific, Waltham, MA) dispenser. The assay plates were incubated at 37 C and 5% CO2 for 5hr, and then 23nL of compounds dissolved in DMSO and positive control were transferred using a Pintool station ([…], San Diego, CA). The assay plates were incubated at 37C and 5% CO2 for 17hr. For cytotoxicity read, after 16hr incubation at 37C, 1uL CellTiter-Fluor reagent (Promega Corporation, Madison, WI) was added to each well of the assay plates using Flying Reagent Dispenser (FRD, Aurora Discovery, San Diego, CA). After 1hr incubation at 37C and 5% CO2, the fluorescence signal was quantified using a ViewLux plate reader (PerkinElmer, Shelton, CT).
# Potency means the concentration at half of the fitted maximal effect.
SMILES,"activity change, negative = cytotoxicity",Potency
CC(C)(CO)CO,1.49% (inactive),–
Cc1ccncc1,–,inactive
CCCOCC(C)O (stereo not given),–,inactive
NC1CCCCC1N (stereo not given),–,inactive
CCCCCCCCO,–,inactive
O=C1O[C@H]([C@H](O)CO)C(O)=C1O,–,inactive
CO[Si](CCCNCCN)(OC)OC,–,62 µM (active) and inactive
CC(=O)C(C)C,-0.34% (inactive),–
COc1ccccc1[N+](=O)[O-],4.66% (inactive),–
Cc1ccccc1C=O,–,inactive
CCCOC(=O)NCCCN(C)C,–,inactive
COC(=O)OC,-8.59% (inactive),–
CCCN(CCC)C(=O)SCC,–,inactive
CN1Cc2c(N)cccc2C(c2ccccc2)C1 (stereo not given),–,inactive
CCOC(=O)CC(=O)OCC,–,inactive
O=C(O)C1=NN(c2ccc(S(=O)(=O)O)cc2)C(=O)C1,–,inactive
N[C@@H](Cc1cc(I)c(Oc2ccc(O)c(I)c2)c(I)c1)C(=O)O,–,inactive
COc1ccc(N)c(OC)c1,6.12% [at 42.5 µM] (inactive),–
OC[C@H]1O[C@@H](Oc2ccc(O)cc2)[C@H](O)[C@@H](O)[C@@H]1O,–,inactive
O=C(c1ccccc1)c1ccc(O)c(O)c1O,–,61.6 µM (active)

SMILES,"activity change, negative = cytotoxicity",Potency
CC(=O)OC(C)(C)C1CC=C(C)CC1 (stereo not given),–,inactive
COC(=O)/C=C\C(=O)OC,–,inactive
Nc1nc(N)c2nc(-c3ccccc3)c(N)nc2n1,–,inactive
CC(=O)Nc1ccc(CC(=O)O)cc1,–,inactive
OB(O)O,–,inactive
CC1(C)[C@@H](O[C@H]2O[C@H](C(=O)O)[C@@H](O)[C@H](O)[C@H]2O[C@@H]2O[C@H](C(=O)O)[C@@H](O)[C@H](O)[C@H]2O)CC[C@]2(C)[C@H]3C(=O)C=C4[C@@H]5C[C@@](C)(C(=O)O)CC[C@]5(C)CC[C@@]4(C)[C@]3(C)CC[C@@H]12,–,inactive
NC(=O)c1ncn([C@@H]2O[C@H](CO)[C@@H](O)[C@H]2O)n1,–,inactive
CC1=CC(=O)CC(C)(C)C1,–,inactive
CCN(CC)CCNC(=O)c1ccc(N)cc1,–,inactive
CC(=O)OCCC(C)C,–,inactive
CC(=O)CC(=O)N(C)C,–,inactive
CCc1cccc(CC)c1N,–,inactive
C[Si](C)(C)N[Si](C)(C)C,–,inactive
C[n+]1ccn(CCO)c1,–,inactive
CCCCC(CC)COC(=O)c1ccc(C(=O)OCC(CC)CCCC)cc1 (stereo not given),–,inactive
Cc1ncc(CO)c(CO)c1O,–,inactive
CCCCCCCCC(=O)O,–,inactive
O=[N+]([O-])c1cc(C(F)(F)F)ccc1Cl,–,inactive
CC(COCC(C)OC(=O)c1ccccc1)OC(=O)c1ccccc1 (stereo not given),–,inactive
N#CCC(=O)O,–,inactive
